Sampled rows, rich in hits. Any-hit rate of the full collection: about 0.41%.
RmlC RmlD mix – RmlC and RmlD coupled enzyme inhibitors, primary screen, biochemical, 384-well, compound mixtures, retest. RmlC/RmlD coupled enzyme inhibition, 384-well mixture HTS. inhibition, % at 5.5 µM. hit rate 0.39% among 110,000. AID 1532, 2009; in the data active means inhibition above about 30%, passing the limit was not always enough
YopH inh – YopH tyrosine phosphatase inhibitors, primary screen, biochemical, fluorescence Ex485/Em525; YopH tyrosine phosphatase [Yersinia enterocolitica]; hit rate 0.16% among 140,000; inhibition, % (concentration not given with the values); in the data active means inhibition above about 50%
RmlCD artifact – counter-screen for RmlC/RmlD inhibitors: fluorescence artifact, dose response, artefact control, biochemical; RmlC/RmlD assay fluorescence artifact counter-screen; calls only; shares compounds with RmlC RmlD mix; AID 1696, 2009; hit rate 96% among 360; call rule not given here;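 further: compound alone with no enzyme and no substrates present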
Starred values were filed as active, the others as inactive; i = inactive; nt = no result shown; + = active, no number.

SMILES | RmlC RmlD mix | YopH inh | RmlCD artifact
CCCc1cc(=O)oc2c(CN3CCCC3)c(O)c(Cl)cc12 | 59* | -44 | nt
Cc1c(O)c(CN2CCCCC2)cc2c3c(c(=O)oc12)CCC3 | 91* | -4 | +
COc1ccc(NC2=C(NCCO)C(=O)c3ccccc3C2=O)cc1 | nt | 78* | nt
Cc1ccccc1COCCN1CCN(S(=O)(=O)c2ccccc2)CCC1=O | -56 | nt | nt
CCCCOCCCn1c(N)c(C(=O)OC(C)COC)c2nc3ccccc3nc21 (stereo unspecified) | 30 | -12 | nt
COC(=O)C1=CN(CCCN2CCCC2=O)C=C(C(=O)OC)C1c1ccccc1C(F)(F)F | 68* | -14 | +
Cc1oc2ccccc2c1-c1cn2c(n1)SCC2 | 52* | 55* | +
Cc1ccccc1-n1c(=O)c(C#N)cc2c(=O)n3ccccc3nc21 | 123 | -18 | nt
CCN1CCN(C(=O)c2ccc(CN(c3ccccc3)S(=O)(=O)c3ccccc3)cc2)CC1 | nt | -32 | nt
COc1ccc(Cn2c(N)c(C#N)c3nc4ccccc4nc32)cc1 | nt | -6 | nt
COCCCn1c2nc3ccccc3nc2c2c(=O)n(Cc3ccc(Cl)cc3)cnc21 | 21 | -8 | nt
Cc1ccc2nc(-c3cc(N)cc(N)c3)oc2c1 | 7 | -135 | nt
O=c1oc2c(CN3CCOCC3)c(O)ccc2c2ccccc12 | nt | 11 | nt
COc1ccc(N2CCN(Cc3cc(=O)oc4cc(-c5ccccc5)c(O)cc34)CC2)cc1 | 7 | 0 | nt
O=C(c1ccccc1Nc1ccc(SC(F)F)cc1)N1CCCCCC1 | 8 | -34 | nt
C=CCN(c1cccc(C(F)(F)F)c1)S(=O)(=O)c1cccc(C(=O)OCC(=O)NCCC)c1 | nt | -14 | nt
CCC(NC(=O)OC(C)(C)C)C(=O)Oc1ccc2c3c(c(=O)oc2c1)CCC3 (stereo unspecified) | + | -35 | nt
CN(C)Cc1c(O)c(Cl)cc2c3c(c(=O)oc12)CCCC3 | 140* | -36 | +
CC(=O)c1ccc(NC2=C(N3CCOCC3)C(=O)c3ccccc3C2=O)cc1 | 1 | 99* | nt
COc1ccc(-c2cc(C(F)(F)F)n3ncc(C(=O)NCC4CCCO4)c3n2)cc1 (stereo unspecified) | 36* | -23 | +
O=c1oc2c(CN3CCCCC3)c(O)ccc2c2c1CCCC2 | 96* | -24 | +
CCOC(=O)CC(=O)CSc1nc2ccccc2c(=O)n1-c1ccc(C(=O)NCCOC)cc1 | -7 | 6 | nt
Oc1ccccc1/C=N/c1c(-c2ccco2)nc2ccccn12 | 39* | 14 | +
COc1ccc(-c2ncncc2-c2csc(C)n2)c(O)c1OC | 16 | 8 | nt
Cc1cc(C)cc(C(=O)NCC(=O)OCC(=O)c2cc(C)n(CC(F)(F)F)c2C)c1 | nt | -23 | nt
SMILES | RmlC RmlD mix | YopH inh | RmlCD artifact
COc1cc(C(=O)Nc2sc3c(c2C(=O)NCc2ccco2)CCCC3)cc(OC)c1OC | -13 | -5 | nt
CCOc1ccc2nnc(-c3ccc(Br)cc3)n2n1 | -7 | -78 | nt
COc1ccc2cc3cc(C(=O)NCCN4CCN(c5ccccc5F)CC4)oc3nc2c1 | nt | -16 | i
C=CCNC(=O)c1onc(CSc2cccc(OC)c2)c1C(=O)O | -9 | -76 | nt
CC1CCCCN1c1nnc(NC(=O)c2cc(-c3ccc(Br)cc3)on2)s1 (stereo unspecified) | 4 | -32 | nt
CN1C(=O)C(Cc2c[nH]c3ccccc23)C(=O)N(C)C1=O | nt | -26 | nt
COc1ccc(-c2oc3ncn4nc(Cc5ccccc5)nc4c3c2-c2ccc(OC)cc2)cc1 | 84 | -10 | nt
COc1cccc(/C=N/NC(=O)c2cc3c(OC)cccc3[nH]2)c1O | nt | -43 | +
O=C(c1coc(=O)c(Br)c1)N1CCCc2ccccc21 | 30 | -13 | nt
C=CCNC(=O)/C(C#N)=C/c1cn(-c2ccccc2)nc1-c1cccs1 | nt | -27 | nt
COc1cccc(-n2nnnc2SCC(=O)c2cc(OC)ccc2OC)c1 | 38* | -34 | +
Cc1ccccc1CSCC(=O)Nc1c(C)n(C)n(-c2ccccc2)c1=O | nt | -11 | nt
CCOC(=O)c1c(N)n(Cc2ccco2)c2nc3ccccc3nc12 | 72 | -36 | nt
NS(=O)(=O)c1ccc(N2N=C(c3ccccc3)CC2c2ccc(F)cc2)cc1 (stereo unspecified) | 149* | -20 | +
CC(=O)Oc1ccc(N(C(C)=O)S(=O)(=O)c2ccc(C)c([N+](=O)[O-])c2)cc1 | nt | -15 | nt
O=C(CN1C(=O)NC2(CCc3ccccc3C2)C1=O)Nc1ccc(F)cc1 (stereo unspecified) | nt | -30 | nt
Cn1c(-c2ccccc2)cc(=O)c2ccccc21 | 10 | -4 | nt
CC(=O)Nc1ccc(S(=O)(=O)Nc2nccc(/C=C/c3ccc(Cl)cc3)n2)cc1 | nt | -24 | nt
O=C(c1ccco1)[C@@H]1[C@@H]2C(=O)N(c3ccccc3)C(=O)[C@@H]2C2c3ccccc3C=CN21 (stereo partly specified) | -6 | 82* | nt
CCOC(=O)c1oc2c(CN3CCN(C)CC3)c(O)ccc2c(=O)c1-c1ccccc1OC | 9 | -7 | nt
CC(NC(=O)/C=C/c1cnc2ccccc2n1)C12CC3CC(CC(C3)C1)C2 (stereo unspecified) | nt | -26 | nt
CCOC(=O)c1c(C)nc(C)c(C(=O)OCC)c1-c1ccc(Br)cc1 | nt | -35 | nt
Cc1cc(C)c2oc(C(=O)Nc3ccc(S(=O)(=O)N4CCCC(C)C4)cc3)cc(=O)c2c1 (stereo unspecified) | nt | -24 | nt
O=c1cc(CN2CCN(c3ccccc3F)CC2)c2cc(O)c(-c3ccccc3)cc2o1 | nt | 61* | nt
CC(OC(=O)c1cc(S(=O)(=O)N(C)c2ccccc2)ccc1Cl)C(=O)Nc1ccc2c(c1)OCCO2 (stereo unspecified) | nt | -18 | nt
SMILES | RmlC RmlD mix | YopH inh | RmlCD artifact
CCOCCCn1c(C)nc2c(c1=O)c1nc3ccccc3nc1n2CCC1=CCCCC1 | nt | -11 | nt
Cc1ccn(C(=O)c2cc3cc(Cl)ccc3oc2=O)n1 | 1 | -27 | nt
O=C(C1=C[C@H](c2csc3ccccc23)C[C@H](OCc2ccc(CO)cc2)O1)N1CCN(Cc2ccc3c(c2)OCO3)CC1 | 6 | nt | nt
CCOC(=O)c1nn(-c2ccc(F)cc2)c2nc(CC(C)C)c(C#N)c(=O)n12 | 51* | -20 | +
Cc1cc(/C=N/NC(=O)C(=O)NCc2ccccn2)c(C)n1-c1ccccc1 | nt | -11 | nt
N#Cc1nc(-c2cccs2)oc1NCc1ccccc1 | 47 | -42 | nt
Cc1cc(-n2c(=O)c(C#N)cc3c(=O)n4cccc(C)c4nc32)no1 | 47* | -8 | +
COc1ccc2ccc(=O)oc2c1 | -7 | -27 | nt
Cn1c(=O)c(/C=C/c2ccccc2)nc2ccccc21 | nt | -15 | nt
Cc1cc2oc(=O)c3c(c2cc1OC(=O)c1ccco1)CCCC3 | -48 | -13 | nt
CCCc1cc(=O)oc2c(CN3CCCC3)c(O)ccc12 | 99* | -29 | +
O=C(NCc1nc2ccccc2[nH]1)C1=C[C@@H](c2ccc(C(F)(F)F)cc2)C[C@@H](OCCCCO)O1 | -9 | nt | nt
CN(C(=O)C1CCCO1)c1nnc(-c2ccncc2)s1 (stereo unspecified) | 161* | -23 | +
CCC(=O)Nc1c(OC(=O)CC)ccc2c(C)cc(=O)oc12 | + | -53 | +
C=CCOC(=O)C1=C[C@H](c2ccc3c(c2)OCO3)C[C@H](OCCCCO)O1 | 14 | nt | nt
Cc1cc(C)c2c(n1)nn1c(NCCCN(C)C)cc(C)nc21 | 86* | -37 | +

Source: PubChem BioAssay
